Most compounds without a hit are left out; they make up all but 11% or so of the library.
G9a block = qHTS Assay for Inhibitors of Histone Lysine Methyltransferase G9a. Histone-lysine N-methyltransferase EHMT2 (Homo sapiens), Q96KQ7. G9a H3K9 monomethylation, AlphaScreen, 2 h. Potency, µM (top dose mostly 102 µM), for the others: top-dose activity, negative = inhibition, most hits filed as inhibitors. 350,000 compounds, 8.8% hits. AID 504332, 2011; further: on the % scale 0 is the no-effect control and ±100 the full control effect; nearly all actives have a fitted effect of over 75% in size
Target sequence (Q96KQ7 913-1193 limits assumed): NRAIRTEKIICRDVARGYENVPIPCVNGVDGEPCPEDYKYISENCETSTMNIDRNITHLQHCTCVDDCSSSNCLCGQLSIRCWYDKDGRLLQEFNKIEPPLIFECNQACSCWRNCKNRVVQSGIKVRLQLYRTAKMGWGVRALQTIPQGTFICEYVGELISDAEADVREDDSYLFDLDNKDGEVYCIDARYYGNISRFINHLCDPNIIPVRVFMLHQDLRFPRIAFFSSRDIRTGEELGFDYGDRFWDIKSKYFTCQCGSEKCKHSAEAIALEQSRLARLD
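AlphaScreen detection with an anti-monomethyl H3K9 antibody quantified product after a 2 h room-temperature reaction containing 500 nM biotinylated H3K9 peptide, 20 µM SAM and 20 nM enzyme, which had been preincubated 15 min with compound.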
JMJD2A Tudor = qHTS Assay for Inhibitors of JMJD2A-Tudor Domain | Lysine-specific demethylase 4A (Homo sapiens), O75164 | AlphaScreen JMJD2A-Tudor / H3K4me3 peptide binding | Potency, µM (top dose mostly 114 µM), for inactives: top-dose activity change, negative = inhibition, hits mostly inhibitors | 390,000 compounds, 4.4% hits | AID 504339, 2011; further: on the % scale 0 is the no-effect control and ±100 the full control effect; nearly all actives have a fitted effect of over 50% in size
VDR inh = Inhibitors of the vitamin D receptor (VDR): qHTS. Vitamin D3 receptor (Homo sapiens), P11473. VDR-SRC2-3 peptide fluorescence polarization, 2 h. Potency, µM, for inactives: max response, negative = inhibition, hits mostly inhibitors. 400,000 compounds, 0.93% hits; further: on the % scale 0 is the no-effect control and ±100 the full control effect
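After 23 nl compound addition and a short centrifugation, plates sat for 2 hours at ambient temperature; polarization of fluorescence then indicated loss of VDR binding to peptide SRC2-3.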
PLK1 PBD inh = qHTS for Inhibitors of PLK1-PDB (polo-like kinase 1 - polo-box domain): Primary Screen. Serine/threonine-protein kinase PLK1 (Homo sapiens), P53350. Plk1 PBD binding of FITC phosphopeptide, fluorescence polarization. Potency, µM, for the others: max response, negative = inhibition, usual class: inhibitors. 360,000 compounds, 2.8% hits; further: series mostly up to about 57 µM; on the % scale 0 is the no-effect control and ±100 the full control effect; nearly all actives have a fitted effect of over 65% in size
BAZ2B block = qHTS Assay for Inhibitors of BAZ2B | 360,000 compounds, 4.4% hits | Potency, µM (titrated, usually from 114 µM), for inactives: at the top dose activity change, negative = inhibition, usual class: inhibitors | Bromodomain adjacent to zinc finger domain protein 2B (Homo sapiens), Q9UIF8 | AlphaScreen BAZ2B-H3K14Ac peptide displacement; further: on the % scale 0 is the no-effect control and ±100 the full control effect; nearly all actives have a fitted effect of over 60% in size
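AlphaScreen displacement: compounds (up to 110uM) incubated 30 min at room temperature with a preformed 50 nM BAZ2B/50 nM biotinylated H3K14Ac peptide complex in PBS pH 7.4 with Tween-20. Donor and acceptor beads at 10 ug/mL final added, 20 min light-protected before reading.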
HP1b chromo inh = HTS for Inhibitors of HP1-beta Chromodomain Interactions with Methylated Histone Tails; Potency, µM (titrated, usually from 114 µM), for inactives: at the highest dose activity change, negative = inhibition, most hits filed as inhibitors; AlphaScreen HP1-beta / biotin-H3K9me3 peptide binding; Chromobox protein homolog 1 (Homo sapiens), P83916; AID 540317, 2011; 390,000 compounds, 0.56% hits; further: nearly all actives have a fitted effect of over 70% in size
Target sequence (P83916 whole entry, looked up): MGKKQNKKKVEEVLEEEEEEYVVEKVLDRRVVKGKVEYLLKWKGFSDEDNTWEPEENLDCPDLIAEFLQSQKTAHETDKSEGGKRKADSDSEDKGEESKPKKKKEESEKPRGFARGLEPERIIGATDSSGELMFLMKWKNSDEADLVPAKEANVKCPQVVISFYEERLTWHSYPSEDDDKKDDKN
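Compound inhibition of the preformed complex between 50 nM HP1-beta and 50 nM biotinylated H3K9me3 peptide was read by AlphaScreen. Buffer was PBS pH 7.4 with 0.01% Tween-20. Incubations ran 30 min at room temperature, with 10 ug/mL donor/acceptor beads.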
An asterisk follows results filed as active; ? = inconclusive; nt = not tested or not shown; [ ] = another dose, or the depositor's remark. The call rests on the fitted dose curve; in most records, active means well fitted curve in the direction sought with a large enough effect; inconclusive means small, poorly fitted or top-dose-only effect, or another doubt; inactive means no such curve, though single readings can be large; an effect the other way counts as inactive or inconclusive. Potency means the concentration at half of the fitted maximal effect.

SMILES	G9a block	JMJD2A Tudor	VDR inh	PLK1 PBD inh	BAZ2B block	HP1b chromo inh
COc1ccccc1N1CCN(CC(O)COc2ccc(Cl)c(C)c2)CC1 (stereo not drawn)	?	89.1µM*	7.9%	nt	?	-9.7%
CCN1C(=O)/C(=C2/Sc3ccccc3N2CC)SC1=S	nt	-3.7%	-21.9%	-8.8%	-7.5%	30.9%
CCNC(=O)CCSc1nnc(-c2ccncc2)o1	0.2%	-11.2%	1.7%	-12.0%	-18.4%	0.5%
Cc1cccc(NC(=S)Nn2cnnc2)c1C	nt	-10.1%	?	?	?	5.7%
CN(CC(=O)Nc1ccc(N2CCOCC2)cc1)C(=O)CSc1ccc(Br)cc1	nt	-24.8%	-15.4%	?	-10.2%	-1.5%
CN(C)/C=N/c1sc2c(c1C#N)CCCCC2	?	?	-6.8%	-8.6%	?	?
CCOC(=O)C1CCCN(C2CC(=O)N(c3ccccc3)C2=O)C1 (stereo not drawn)	nt	2.3%	3.3%	-3.2%	2.5%	45.7%
C/C(=N\Nc1ccc(C(=O)O)cc1)c1ccc2c(c1)Nc1ccccc1S2	11.2µM*	?	-13.9%	29.9µM*	50.1µM*	?
O=C(NCC(=O)N1CCCC1)c1ccc(Br)cc1	42.8%	-13.4%	-0.6%	-3.5%	4.8%	24.3%
Cc1noc(C)c1C(=O)OCC(=O)Nc1c(F)cccc1F	8.5%	?	50.1µM*	8.44µM*	nt	-10.8%
Cc1cc(SCC(N)=O)nc(SCC(=O)c2ccccc2)n1	28.2µM*	-3.8%[57.1 µM]	2.0%	?	2.2%	69.0%
O=C(Nc1ccc(CN2CCOCC2)cc1)c1ccc2ccccc2c1	nt	-15.8%	3.3%	1.0%	-13.9%	11.6%
COC(=O)c1ccccc1NC(=O)COC(=O)c1ccco1	8.7%	?	-7.5%	-9.4%	50.1µM*	6.5%
CCCCCSc1nc2sc3c(c2c(=O)n1-c1ccc(OC)cc1)CCN(C(C)=O)C3	11.2µM*	?	-16.1%	nt	-37.8%	-17.8%
COc1cc(/C=C2\SC(=O)N(CC(=O)Nc3ccccc3F)C2=O)cc(Cl)c1O	?	-6.8%	14.5%	29.5%	?	32.3%
CC(=O)Nc1cccc(Nc2nc3ccccc3n3c(C)nnc23)c1	0.8%[59 µM]	-8.9%	16.1%	nt	-0.9%	33.6%
CCCCOc1cccc(C(=O)Nc2sc3c(c2C(=O)OCC)CCCC3)c1	23.1%[59 µM]	11.4%	-14.8%	nt	19.5%	88.5%
O=C(NCc1ccc2c(c1)OCO2)c1cc([N+](=O)[O-])ccc1N1CCCCC1	44.7µM*	-31.9%	0.2%	3.6%	-9.2%	-2.2%
O=C1CN(C(=O)c2ccc(S(=O)(=O)N3CCCC3)cc2)C(c2ccccc2)c2cc(Cl)ccc2N1 (stereo not drawn)	4.2%[59 µM]	-11.9%	-15.4%	nt	-3.8%	21.3%
COCCN1C(=O)C(=O)/C(=C(/O)c2ccc(S(=O)(=O)N3CCOCC3)cc2)C1c1cccc(O)c1 (stereo not drawn)	-25.7%	-29.1%	2.4%	-12.5%	?	65.1%
CCCCNC(=O)C1CCN(c2nc3ccccc3nc2C(F)(F)F)CC1	-22.4%[59 µM]	2.9%	7.5%	nt	4.9%	17.4%
CCOc1cccc(/C=N/NS(=O)(=O)c2ccc(C)c([N+](=O)[O-])c2)c1O	?	-26.0%	15.2%	29.9µM*	nt	16.9%
O=C(OCC(=O)c1c[nH]c2ccccc12)c1ccc([N+](=O)[O-])s1	44.7µM*	?	5.9%	-21.9%	?	?
C=C(C)C(=O)Nc1cccc(C2=NOC3(C2)C[C@H](C(N)=O)N(C(=O)CC#N)C3)c1 (stereo partly drawn)	?	25.1µM*	-10.4%	-7.6%	39.8µM*	?
